The supplement of paper PMC11732987, “Enantioselective OTUD7B fragment discovery through chemoproteomics screening and high-throughput optimisation” (Communications Chemistry, 2025)

Assays:
Assay in all cases: log2 ratio of Biotin-Ahx-Ub-VS probe labelling (fragment/DMSO); higher = less target engagement (more negative = stronger competition), active = hit call of the paper (q ≤ 0.05, log2 ratio ≤ -1)
Details in all cases: compound concentration: 200 uM; treatment time: 3 h
[1] = biological target: T1, USP19 (UniProt O94966)
T1 sequence (whole entry): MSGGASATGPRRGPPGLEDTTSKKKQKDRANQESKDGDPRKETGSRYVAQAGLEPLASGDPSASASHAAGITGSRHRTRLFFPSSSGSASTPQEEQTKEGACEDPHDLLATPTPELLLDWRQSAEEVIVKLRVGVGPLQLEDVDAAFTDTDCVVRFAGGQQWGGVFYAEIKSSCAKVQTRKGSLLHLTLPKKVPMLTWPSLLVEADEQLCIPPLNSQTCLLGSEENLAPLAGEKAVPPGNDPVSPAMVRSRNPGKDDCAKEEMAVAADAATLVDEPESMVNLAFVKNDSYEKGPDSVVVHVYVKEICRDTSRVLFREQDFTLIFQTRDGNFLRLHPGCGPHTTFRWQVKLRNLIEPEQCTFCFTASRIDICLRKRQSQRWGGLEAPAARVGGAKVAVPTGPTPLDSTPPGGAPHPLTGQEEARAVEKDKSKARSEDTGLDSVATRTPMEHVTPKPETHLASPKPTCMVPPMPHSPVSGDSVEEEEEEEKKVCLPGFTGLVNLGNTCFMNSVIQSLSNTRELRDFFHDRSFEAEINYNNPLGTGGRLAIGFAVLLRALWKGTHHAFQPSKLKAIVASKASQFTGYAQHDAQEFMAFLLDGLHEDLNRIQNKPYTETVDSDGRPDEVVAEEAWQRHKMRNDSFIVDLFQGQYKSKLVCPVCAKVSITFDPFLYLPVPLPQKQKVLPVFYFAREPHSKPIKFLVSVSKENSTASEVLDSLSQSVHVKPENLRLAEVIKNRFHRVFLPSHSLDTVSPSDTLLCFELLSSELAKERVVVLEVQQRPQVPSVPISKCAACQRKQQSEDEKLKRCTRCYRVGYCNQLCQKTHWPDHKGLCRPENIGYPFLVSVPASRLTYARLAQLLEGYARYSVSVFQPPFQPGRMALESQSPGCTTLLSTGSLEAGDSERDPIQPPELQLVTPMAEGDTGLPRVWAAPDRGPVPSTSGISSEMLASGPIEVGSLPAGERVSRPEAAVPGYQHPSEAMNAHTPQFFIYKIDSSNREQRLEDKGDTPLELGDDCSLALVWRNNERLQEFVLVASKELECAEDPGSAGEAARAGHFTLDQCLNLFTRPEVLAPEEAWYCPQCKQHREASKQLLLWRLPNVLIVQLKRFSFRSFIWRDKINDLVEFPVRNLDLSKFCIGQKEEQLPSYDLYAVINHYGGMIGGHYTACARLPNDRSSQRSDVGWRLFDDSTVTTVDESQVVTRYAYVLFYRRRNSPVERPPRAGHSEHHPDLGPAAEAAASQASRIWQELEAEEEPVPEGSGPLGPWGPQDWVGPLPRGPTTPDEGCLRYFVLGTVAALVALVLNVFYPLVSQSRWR
How it was run: (§1)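 Using Biotin-Ahx-Ub-VS at 0.5 µM final for 1 h, DUBs were labelled in HEK293T lysate (495 µg per sample) that had first been treated in triplicate with fragment at 200 µM or vehicle for 3 h. NeutrAvidin enrichment, LysC and trypsin digestion and diaPASEF LC-MS/MS followed. Spectronaut label-free quantities were global-median-normalised. Values are average log2 fragment/vehicle ratios by unpaired t-test, using proteins with ≥2 unique peptides.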

[2] = biological target: T2, USP22 (UniProt Q9UPT9)
T2 sequence (whole entry): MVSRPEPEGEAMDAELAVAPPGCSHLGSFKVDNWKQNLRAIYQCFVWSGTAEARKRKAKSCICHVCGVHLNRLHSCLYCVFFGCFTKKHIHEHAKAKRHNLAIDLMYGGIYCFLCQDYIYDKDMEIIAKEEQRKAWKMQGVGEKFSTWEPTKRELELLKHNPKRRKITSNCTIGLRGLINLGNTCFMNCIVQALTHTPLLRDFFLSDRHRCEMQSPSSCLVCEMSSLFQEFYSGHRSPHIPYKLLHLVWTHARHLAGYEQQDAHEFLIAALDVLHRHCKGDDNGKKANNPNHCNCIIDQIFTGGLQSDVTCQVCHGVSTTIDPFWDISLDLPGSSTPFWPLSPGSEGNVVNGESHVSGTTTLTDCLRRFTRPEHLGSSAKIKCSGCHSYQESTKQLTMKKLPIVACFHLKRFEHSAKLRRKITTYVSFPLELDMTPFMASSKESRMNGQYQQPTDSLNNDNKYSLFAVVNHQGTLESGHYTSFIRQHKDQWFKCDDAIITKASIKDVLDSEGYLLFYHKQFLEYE
How it was run: as §1

[3] = biological target: USP24 (UniProt Q9UPU5)
How it was run: as §1

[4] = biological target: T3, USP25 (UniProt Q9UHP3)
T3 sequence (whole entry): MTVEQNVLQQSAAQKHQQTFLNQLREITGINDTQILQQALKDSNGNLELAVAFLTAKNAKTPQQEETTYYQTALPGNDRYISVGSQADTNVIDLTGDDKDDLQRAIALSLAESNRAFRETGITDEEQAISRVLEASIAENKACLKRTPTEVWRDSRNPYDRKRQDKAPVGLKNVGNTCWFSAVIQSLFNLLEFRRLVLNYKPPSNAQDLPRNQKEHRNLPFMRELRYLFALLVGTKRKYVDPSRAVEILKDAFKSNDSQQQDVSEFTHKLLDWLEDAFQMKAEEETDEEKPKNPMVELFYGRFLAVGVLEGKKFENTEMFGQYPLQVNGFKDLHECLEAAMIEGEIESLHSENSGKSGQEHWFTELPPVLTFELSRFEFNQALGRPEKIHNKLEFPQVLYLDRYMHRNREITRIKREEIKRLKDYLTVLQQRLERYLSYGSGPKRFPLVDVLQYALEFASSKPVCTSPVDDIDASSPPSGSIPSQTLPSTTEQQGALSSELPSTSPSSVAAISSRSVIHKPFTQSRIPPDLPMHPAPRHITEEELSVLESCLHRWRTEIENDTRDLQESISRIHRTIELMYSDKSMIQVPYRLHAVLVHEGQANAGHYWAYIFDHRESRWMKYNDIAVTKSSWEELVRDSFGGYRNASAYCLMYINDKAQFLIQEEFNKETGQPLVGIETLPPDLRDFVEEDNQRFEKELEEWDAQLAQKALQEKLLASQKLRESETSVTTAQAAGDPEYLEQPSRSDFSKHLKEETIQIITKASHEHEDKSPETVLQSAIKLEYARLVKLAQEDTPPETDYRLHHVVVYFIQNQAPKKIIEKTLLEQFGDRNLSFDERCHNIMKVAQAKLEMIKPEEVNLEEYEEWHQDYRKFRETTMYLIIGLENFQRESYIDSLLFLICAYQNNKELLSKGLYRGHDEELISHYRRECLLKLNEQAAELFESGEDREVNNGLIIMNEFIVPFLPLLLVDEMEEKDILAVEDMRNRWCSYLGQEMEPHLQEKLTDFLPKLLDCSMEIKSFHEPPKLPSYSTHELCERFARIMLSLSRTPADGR
How it was run: as §1

[5] = biological target: T4, USP28 (UniProt Q96RU2)
T4 sequence (whole entry): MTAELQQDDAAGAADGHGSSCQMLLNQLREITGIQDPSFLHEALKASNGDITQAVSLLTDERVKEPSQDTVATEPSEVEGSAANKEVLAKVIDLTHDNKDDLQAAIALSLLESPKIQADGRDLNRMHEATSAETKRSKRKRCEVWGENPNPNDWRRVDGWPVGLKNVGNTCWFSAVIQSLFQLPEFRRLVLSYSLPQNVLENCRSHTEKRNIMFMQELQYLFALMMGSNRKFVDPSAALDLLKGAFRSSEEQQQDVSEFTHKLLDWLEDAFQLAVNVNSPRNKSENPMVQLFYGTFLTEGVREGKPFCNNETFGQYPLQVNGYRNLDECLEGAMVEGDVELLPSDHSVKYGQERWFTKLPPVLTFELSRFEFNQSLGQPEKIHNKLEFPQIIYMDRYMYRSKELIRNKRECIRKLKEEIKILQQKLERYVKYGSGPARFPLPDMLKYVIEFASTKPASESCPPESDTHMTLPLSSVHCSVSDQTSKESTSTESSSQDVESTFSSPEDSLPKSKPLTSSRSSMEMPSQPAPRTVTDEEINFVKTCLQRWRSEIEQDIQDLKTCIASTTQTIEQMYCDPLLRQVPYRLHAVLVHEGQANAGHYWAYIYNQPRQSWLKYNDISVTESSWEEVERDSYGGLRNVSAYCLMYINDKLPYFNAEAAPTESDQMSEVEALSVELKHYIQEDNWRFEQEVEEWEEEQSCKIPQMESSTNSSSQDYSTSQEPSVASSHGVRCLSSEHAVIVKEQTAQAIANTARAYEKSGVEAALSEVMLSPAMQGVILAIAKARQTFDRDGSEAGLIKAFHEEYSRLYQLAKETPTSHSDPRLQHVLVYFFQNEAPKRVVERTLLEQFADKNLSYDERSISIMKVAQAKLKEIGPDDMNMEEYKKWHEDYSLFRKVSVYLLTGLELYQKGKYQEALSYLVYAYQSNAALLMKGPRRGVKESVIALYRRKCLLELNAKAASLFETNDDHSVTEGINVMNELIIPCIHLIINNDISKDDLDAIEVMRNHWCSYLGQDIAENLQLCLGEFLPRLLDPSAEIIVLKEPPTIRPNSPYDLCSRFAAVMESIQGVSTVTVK
How it was run: as §1

Measured: log2 ratio of Biotin-Ahx-Ub-VS probe labelling

Chain of USP24 (Q9UPU5 whole entry): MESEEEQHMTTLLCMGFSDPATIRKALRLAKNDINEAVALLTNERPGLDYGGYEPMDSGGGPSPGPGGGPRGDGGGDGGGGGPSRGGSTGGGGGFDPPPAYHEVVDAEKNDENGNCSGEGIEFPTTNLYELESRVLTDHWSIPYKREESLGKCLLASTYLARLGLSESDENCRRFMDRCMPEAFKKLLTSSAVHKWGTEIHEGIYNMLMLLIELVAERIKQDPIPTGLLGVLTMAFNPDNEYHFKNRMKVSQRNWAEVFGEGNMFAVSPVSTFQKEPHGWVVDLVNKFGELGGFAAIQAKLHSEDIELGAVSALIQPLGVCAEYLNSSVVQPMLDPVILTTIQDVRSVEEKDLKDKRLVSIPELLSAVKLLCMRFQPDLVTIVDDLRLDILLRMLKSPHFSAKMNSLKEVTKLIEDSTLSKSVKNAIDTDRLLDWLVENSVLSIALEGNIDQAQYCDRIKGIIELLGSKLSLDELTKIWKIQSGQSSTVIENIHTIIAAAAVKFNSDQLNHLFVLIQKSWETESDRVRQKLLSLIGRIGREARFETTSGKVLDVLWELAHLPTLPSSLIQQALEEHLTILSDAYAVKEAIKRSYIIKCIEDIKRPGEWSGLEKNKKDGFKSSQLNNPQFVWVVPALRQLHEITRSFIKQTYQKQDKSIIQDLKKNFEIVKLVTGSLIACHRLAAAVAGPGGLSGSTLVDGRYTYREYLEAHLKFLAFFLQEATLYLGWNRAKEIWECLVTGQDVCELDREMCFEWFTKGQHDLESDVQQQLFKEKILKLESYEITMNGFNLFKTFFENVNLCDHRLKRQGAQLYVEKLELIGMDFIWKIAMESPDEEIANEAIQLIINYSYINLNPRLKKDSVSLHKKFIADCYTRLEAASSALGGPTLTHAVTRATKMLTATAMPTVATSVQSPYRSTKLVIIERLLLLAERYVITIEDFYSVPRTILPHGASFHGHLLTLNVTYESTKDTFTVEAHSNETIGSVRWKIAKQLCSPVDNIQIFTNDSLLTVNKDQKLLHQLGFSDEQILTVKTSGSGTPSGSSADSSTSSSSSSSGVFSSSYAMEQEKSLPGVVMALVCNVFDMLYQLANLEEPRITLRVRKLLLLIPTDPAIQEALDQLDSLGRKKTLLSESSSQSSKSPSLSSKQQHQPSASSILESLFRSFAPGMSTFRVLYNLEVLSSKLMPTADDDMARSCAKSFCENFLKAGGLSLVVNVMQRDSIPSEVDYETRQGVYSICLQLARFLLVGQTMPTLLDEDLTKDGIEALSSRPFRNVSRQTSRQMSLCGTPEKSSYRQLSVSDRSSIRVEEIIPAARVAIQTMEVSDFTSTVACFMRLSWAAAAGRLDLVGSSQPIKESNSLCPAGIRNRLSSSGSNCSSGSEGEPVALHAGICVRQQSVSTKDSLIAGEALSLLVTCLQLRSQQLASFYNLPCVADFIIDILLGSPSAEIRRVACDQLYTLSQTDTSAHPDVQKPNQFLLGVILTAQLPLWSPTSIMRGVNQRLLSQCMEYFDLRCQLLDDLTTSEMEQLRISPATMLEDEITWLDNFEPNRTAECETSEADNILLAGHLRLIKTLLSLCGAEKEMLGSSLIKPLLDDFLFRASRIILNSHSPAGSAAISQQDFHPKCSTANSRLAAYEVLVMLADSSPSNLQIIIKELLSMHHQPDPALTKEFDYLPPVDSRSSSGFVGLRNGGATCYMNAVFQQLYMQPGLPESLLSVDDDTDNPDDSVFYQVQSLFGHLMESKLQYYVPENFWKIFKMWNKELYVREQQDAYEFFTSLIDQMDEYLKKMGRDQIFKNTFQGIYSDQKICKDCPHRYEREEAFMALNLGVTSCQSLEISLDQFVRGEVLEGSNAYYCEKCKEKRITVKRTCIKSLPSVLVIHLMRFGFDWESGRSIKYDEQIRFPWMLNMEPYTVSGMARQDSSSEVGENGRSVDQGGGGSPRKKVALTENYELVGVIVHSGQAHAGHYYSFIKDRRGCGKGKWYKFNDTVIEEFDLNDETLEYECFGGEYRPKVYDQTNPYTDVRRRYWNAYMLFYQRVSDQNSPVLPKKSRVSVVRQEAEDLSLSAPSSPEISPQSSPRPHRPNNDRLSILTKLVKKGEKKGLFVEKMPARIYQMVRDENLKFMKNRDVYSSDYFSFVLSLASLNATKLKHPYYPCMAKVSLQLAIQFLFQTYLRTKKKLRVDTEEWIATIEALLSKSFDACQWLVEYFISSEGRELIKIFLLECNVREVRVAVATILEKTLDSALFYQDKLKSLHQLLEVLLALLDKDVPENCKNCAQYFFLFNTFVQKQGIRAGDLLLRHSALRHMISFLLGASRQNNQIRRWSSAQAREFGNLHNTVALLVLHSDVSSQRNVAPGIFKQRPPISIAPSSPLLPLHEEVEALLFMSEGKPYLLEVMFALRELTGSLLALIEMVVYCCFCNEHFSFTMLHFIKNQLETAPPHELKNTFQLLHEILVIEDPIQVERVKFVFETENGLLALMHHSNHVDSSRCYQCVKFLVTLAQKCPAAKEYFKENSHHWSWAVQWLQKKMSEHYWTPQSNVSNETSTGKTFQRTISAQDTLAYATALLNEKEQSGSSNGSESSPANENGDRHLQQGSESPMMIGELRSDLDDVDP

O=C(CCl)N1CCC(C(=O)N2CCCC2)CC1
inactive: [1] -0.228 | [2] 0.0347 | [3] -0.075 | [4] -0.128 | [5] -0.299
